The supplement of paper PMC7156485
± gives the standard deviation of the averaged measurements.

These compounds were tested on HCC1569 (assay: cell number relative to DMSO (% of DMSO); higher = more cells (less growth inhibition / toxicity)). Conditions: concentration: 10 µM; 24 h.
Outline: (§1)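 H1.0 nuclear intensity or cell number is stated as percent of the plate control, based on the median of replicates, and HCC1569 values were smoothed for positional effects. These came from HCC1569 and TDF cells treated with compounds at 10 µM for 24 h at 37 °C in triplicate, then fixed in 3.7% formaldehyde and stained with a rabbit anti-H1.0 antibody, an AlexaFluor 647 secondary and DAPI.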
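Note: TDF denotes transformed human dermal fibroblasts of mesenchymal origin.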

| SMILES | cell number |
| --- | --- |
| O=C(O)c1ccccc1C(=O)Nc1ccc(-c2ccccc2)cc1 [2-[([1,1'-biphenyl]-4-ylamino)carbonyl]benzoic acid] | 104 |
| CON=C(C(=O)NC1C(=O)N2C(C(=O)[O-])=C(C[N+]3(C)CCCC3)CSC12)c1csc(N)n1 (stereo not drawn) [Cefepime] | 99.6 |
| CCCCCCCCC(=O)NCc1cc(OC)c(O)cc1I [N-(4-hydroxy-2-iodo-5-methoxybenzyl)nonanamide] | 96.2 |
| NNC(=O)c1ccncc1 [Isoniazid] | 105 |
| COc1cc(Br)c(Nc2nc(-c3c(C)nc4ncccn34)cs2)c(Br)c1 | 61.1 |
| C=C1CCC2OC2(C)CCC2C1CC2(C)C (stereo not drawn) [Caryophylline] | 104 |
| COc1ccc(-c2cnc3c(-c4ccsc4)cnn3c2)cc1 [VEGF Receptor 2 Kinase Inhibitor IV] | 94.9 |
| NC(=O)Nc1sc(-c2ccc(F)cc2)cc1C(N)=O [IKK-2 Inhibitor IV] | 80.1 |

Each compound was assayed on TDF in the same assay as above. Conditions: concentration: 10 µM; 24 h.
Outline: as §1

| SMILES | cell number |
| --- | --- |
| CCCCCC(O)C=CC1C=CC(=O)C1CC=CCCCC(=O)O (stereo not drawn) [Prostaglandin A2] | 110 |
| COC(=O)c1ccc2c(c1)NC(=O)C2=C(Nc1ccc(N(C)C(=O)CN2CCN(C)CC2)cc1)c1ccccc1 [Vargatef] | 106 |
| C1COC(NC(C2CC2)C2CC2)=N1 [Rilmenidine hemifumarate] | 108 |
| CN1c2cc3c(cc2N=C(c2ccc(C(=O)O)cc2)c2ccccc21)C(C)(C)CCC3(C)C | 88.5 |
| CC1CCCC(C)N1NC(=O)c1ccc(Cl)c(S(N)(=O)=O)c1 (stereo not drawn) [Clopamide] | 104 |
| CCCCC(=O)N(Cc1ccc(-c2ccccc2-c2nn[nH]n2)cc1)[C@H](C(=O)O)C(C)C | 112 |
| Cn1c(=O)c(-c2c(Cl)cccc2Cl)cc2cnc(Nc3cccc(C(=O)O)c3)nc21 | 111 |
| CC(C)=CCC[C@@H](C)[C@H]1CC[C@H]2[C@@H]3CC=C4C[C@@H](O)CC[C@]4(C)[C@H]3CC[C@]12C [(3beta)-cholesta-5,24-dien-3-ol] | 88.8 |
| CCCCCCCCCCCC=CCCCCC(=O)O [6(E)-Octadecenoic acid] | 101 |
| CN(c1ccccc1CNc1nc(Nc2ccc3c(c2)CC(=O)N3)ncc1C(F)(F)F)S(C)(=O)=O | 22.4 |
| CC12CCC3c4ccc(O)cc4CCC3C1CC(O)C2O (stereo not drawn) [Estriol] | 97.8 |
| CCCCCCCCC=CCC=CCC=CCCCC(=O)O [5(Z), 8(Z), 11(Z)-Eicosatrienoic Acid] | 105 ± 7.9 |
| COc1ccc2[nH]c(S(=O)Cc3ncc(C)c(OC)c3C)nc2n1 (stereo not drawn) [Tenatoprazole] | 104 |
| COc1ccc(CNC(=O)c2sc3nc(C)cc(C)c3c2N)cc1 | 102 |
| CCC1(O)CC2CN(CCc3c([nH]c4ccccc34)C(C(=O)OC)(c3cc4c(cc3OC)N(C)C3C(O)(C(=O)OC)C(OC(C)=O)C5(CC)C=CCN6CCC43C65)C2)C1.O=S(=O)(O)O (stereo not drawn) [Vinblastine sulfate salt] | 16.8 |
| COc1cc2nccc(Oc3ccc(NC(=O)Nc4cc(C)on4)c(Cl)c3)c2cc1OC.O [VEGFR Tyrosine Kinase Inhibitor IV] | 90.7 |
| CCCCN(CCCC)CC(O)c1cc(Cl)cc2c1-c1ccc(Cl)cc1/C2=C/c1ccc(Cl)cc1 (stereo not drawn) | 108 |
| CON=C(C(=O)NC1C(=O)N2C(C(=O)[O-])=C(COC(C)=O)CSC12)c1csc(N)n1.[Na+] (stereo not drawn) [Cefotaxime sodium] | 117 |
| Cc1cnc(C(=O)NCCc2ccc(S(=O)(=O)NC(=O)NC3CCCCC3)cc2)cn1 [Glipizide] | 107 ± 6.9 |
| COc1cc2c(cc1OC)C1C(=O)c3ccc4c(c3OC1CO2)C=CC(C)(C)O4 (stereo not drawn) [Degeulin] | 76.5 |

| SMILES | cell number |
| --- | --- |
| Cc1cccc(-c2[nH]ncc2-c2ccc3ncccc3n2)n1 | 95.3 |
| O=C1OC(C(O)CO)C(O)=C1O (stereo not drawn) [Ascorbic acid] | 103 |
| N=S(=O)([O-])Cc1noc2ccccc12.[Na+] [Zonisamide sodium] | 117 |
| O=C(O)CC/C=C\C[C@H]1CO[C@@H](c2ccccc2Cl)O[C@H]1c1ccccc1O | 96.5 |
| Cl.NCC1OC(C23CC4CC(CC(C4)C2)C3)Cc2c1ccc(O)c2O (stereo not drawn) | 68.9 |
| CC(OC1OCCN(Cc2nc(=O)[nH][nH]2)C1c1ccc(F)cc1)c1cc(C(F)(F)F)cc(C(F)(F)F)c1 (stereo not drawn) [Aprepitant] | 96.8 |
| COc1cc2ncnc(Nc3ccc(F)c(Cl)c3)c2cc1OCCCN1CCOCC1 [Gefitinib] | 102 ± 10 |
| NC(CO)(CO)CO.O=C(c1ccccc1)c1ccc2n1CCC2C(=O)O (stereo not drawn) [Ketorolac tris salt] | 111 |
| CSc1nc(N)c2ncn(C3OC(COP(=O)([O-])OP(=O)([O-])[O-])C(O)C3O)c2n1.[Na+].[Na+].[Na+] (stereo not drawn) [2-Methylthioadenosine diphosphate trisodium] | 92.9 |
| COC(=O)c1ccc2c(c1)nc(NC(=O)c1ccccc1)n2CCCc1ccccc1 | 65.7 |
| CC1C(NC(=O)C(=NOC(C)(C)C(=O)O)c2csc(N)n2)C(=O)N1S(=O)(=O)O (stereo not drawn) [Aztreonam] | 105 |
| CCCCS(=N)(=O)CCC(N)C(=O)O (stereo not drawn) [Buthionine sulfoximine] | 116 |
| O=C(O)c1ccccc1C(=O)Nc1ccc(-c2ccccc2)cc1 [2-[([1,1'-biphenyl]-4-ylamino)carbonyl]benzoic acid] | 99.9 |
| CON=C(C(=O)NC1C(=O)N2C(C(=O)[O-])=C(C[N+]3(C)CCCC3)CSC12)c1csc(N)n1 (stereo not drawn) [Cefepime] | 97 |
| CCCCCCCCC(=O)NCc1cc(OC)c(O)cc1I [N-(4-hydroxy-2-iodo-5-methoxybenzyl)nonanamide] | 98.9 |
| NNC(=O)c1ccncc1 [Isoniazid] | 104 |
| COc1cc(Br)c(Nc2nc(-c3c(C)nc4ncccn34)cs2)c(Br)c1 | 53.8 |
| C=C1CCC2OC2(C)CCC2C1CC2(C)C (stereo not drawn) [Caryophylline] | 99 |
| COc1ccc(-c2cnc3c(-c4ccsc4)cnn3c2)cc1 [VEGF Receptor 2 Kinase Inhibitor IV] | 95.5 |
| NC(=O)Nc1sc(-c2ccc(F)cc2)cc1C(N)=O [IKK-2 Inhibitor IV] | 103 |
